Measured values published in PubChem BioAssay (Tox21).
Results filed as inconclusive are left out. A number with no mark means an inactive call. The call rests on the fitted dose curve.
On the % scale 0 is the no-effect control and ±100 the full control effect.

Assay: p53 small molecule agonists, cell-based qHTS assay with human liver microsomes (AID 1963577);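 further: p53 response element beta-lactamase reporter cells with liver microsomes plus NADPH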
Details: HCT-116 p53RE-bla with human liver microsomes, ratio, 16 h; series mostly up to 66 µM; activation: at the top concentration
Text: National Center for Advancing Translational Sciences [NCATS]
Division of Preclinical Innovation [DPI]
U.S. Environmental Protection Agency [EPA]
National Institutes of Environmental Health Sciences [NIEHS]
National Toxicology Program [NTP]
U.S. Food and Drug Administration [FDA]
p53, a tumor suppressor protein, is activated following cellular insult, including DNA damage and other cellular stresses. The activation of p53 regulates cell fate by inducing DNA repair, cell cycle arrest, apoptosis, or cellular senescence. The activation of p53, therefore, is a good indicator of DNA damage and other cellular stresses. […] The activation of the reporter gene under culture conditions can be detected by fluorescence intensity.
Tox21 Assay Protocol Summary:
The p53RE-bla cells were dispensed at 4,000cells/3ul/well in 1536-well black-clear bottom plates. After the assay plates were incubated at 37 C, 5% CO2 incubator for 5 hours, 23 nL of compounds dissolved in DMSO, positive controls or DMSO only was transferred to the assay plate. Following compound addition, 3 uL of human liver microsomes (XenoTech, Kansas City, KS) at final concentration of 0.5 mg/mL and 1uL of Beta-Nicotinamide adenine dinucleotide 2-phosphate (NADPH) at final concentration of 0.5 mg/mL were transferred to the assay plate. The plates were incubated at 37 C for 16 hours. 1 uL of LiveBLAzer detection mixture was added to each well and the plates were incubated at room temperature in the dark for 2 h.
In the case of `OC1(c2ccc(Cl)c(C(F)(F)F)c2)CCN(CCCC(c2ccc(F)cc2)c2ccc(F)cc2)CC1`, the “activation” value is reported as -10.6% [at 30.3 µM].
For `Cc1ccnc(N)c1`, the “activation” value was -0.476%.
For `O=C(CCBr)N1CCN(C(=O)CCBr)CC1`, the “activation” value was 3.12% [at 30.3 µM].
For `OCCN1C[C@H](O)[C@@H](O)[C@H](O)[C@H]1CO`, the “activation” value was -0.744% [at 30.3 µM].
For `Cc1ccc(-n2nc(C(C)(C)C)cc2NC(=O)Nc2ccc(OCCN3CCOCC3)c3ccccc23)cc1`, the “activation” value was -11.1% [at 30.3 µM].
`CCc1nccnc1CC` gave an activation of 3.14% [at 13.5 µM].
`NCCCNCCSP(=O)(O)O` showed an activation of 9.01% [at 5.99 µM].
Work on `CCn1cc(C(=O)O)c(=O)c2cc(F)c(N3CCN(C)CC3)cc21` yielded an activation of 0.192% [at 13.5 µM].
In the case of `Cc1nc(-c2ccc(Cl)cc2)oc1COC(C)(C)C(=O)O`, the “activation” value is reported as -0.71% [at 30.3 µM].
With `COc1ccc(-n2nc(C(F)F)cc2-c2ccc(S(C)=O)cc2)cc1` (stereo not given) the “activation” value was -7.58%.
In the case of `Cc1nc(C2CCCCC2)c(-c2ccc(S(N)(=O)=O)c(F)c2)o1`, the “activation” value is reported as -11.5% [at 30.3 µM].
With `COc1c(N2C[C@@H]3CCCN[C@@H]3C2)c(F)cc2c(=O)c(C(=O)O)cn(C3CC3)c12` the “activation” value was 0.946% [at 30.3 µM].
In the case of `O=C(O)C[C@H](O)C[C@H](O)/C=C/c1c(C2CC2)nc2ccccc2c1-c1ccc(F)cc1`, the activation is reported as -13.7% [at 13.5 µM].
For `COc1cc(C(=O)NS(=O)(=O)c2ccccc2C)ccc1Cc1cn(C)c2ccc(NC(=O)OC3CCCC3)cc12`, the “activation” value was -13.3% [at 30.3 µM].
For `O=C(O)CCC(=O)OC[C@@H](NC(=O)C(Cl)Cl)[C@H](O)c1ccc([N+](=O)[O-])cc1`, the “activation” value was 0.582% [at 30.3 µM].
With `Cc1cc(CC(=O)O)c(C)n1-c1ccc(Cl)cc1` the “activation” value was 17.1% [at 30.3 µM].
In the case of `NCCOCCOCCN`, the “activation” value is reported as 0.851%.
With `OC[C@H]1O[C@@H](O[C@@H]2[C@@H](CO)O[C@](O)(CO)[C@H]2O)[C@H](O)[C@@H](O)[C@H]1O` the “activation” value was -1.1% [at 30.3 µM].
With `CO/N=C(\C(=O)N[C@@H]1C(=O)N2C(C(=O)O)=C(CSc3nc(=O)c(O)nn3C)CS[C@H]12)c1csc(N)n1` the “activation” value was 0.951% [at 30.3 µM].
For `COc1ccc(C(=O)Nc2ccccc2)cc1[N+](=O)[O-]`, the “activation” value was -6.49%.
With `CC(C(=O)O)c1ccc(-c2ccccc2)c(F)c1` (stereo not given) the “activation” value was -2.21%.
With `CN1[C@@H]2CC[C@H]1CC(OC(=O)C(O)c1ccccc1)C2` (stereo not given in full) the “activation” value was -0.0337% [at 30.3 µM].
For `CC(CCc1ccccc1)NCC(O)c1ccc(O)c(C(N)=O)c1` (stereo not given), the “activation” value was 0.682%.
In the case of `C[C@H](N)[C@H](O)c1cccc(O)c1`, the “activation” value is reported as -7.22% [at 30.3 µM].
With `CC/C=C(\C)C=O` the “activation” value was -1.61%.
With `CN1CCCN=C1COC(=O)C(O)(c1ccccc1)C1CCCCC1` (stereo not given) the “activation” value was -4.38% [at 30.3 µM].
For `Cc1ccccc1C#N`, the “activation” value was 0.725%.
In the case of `CC1CCc2c(N3CCC(O)CC3)c(F)cc3c(=O)c(C(=O)O)cn1c23` (stereo not given), the “activation” value is reported as 14.8% [at 30.3 µM].
For `COc1ccc([C@@H]2Sc3ccccc3NC(=O)[C@@H]2O)cc1`, the “activation” value was -6.49% [at 30.3 µM].
In the case of `CCCCCC(=O)OCC`, the “activation” value is reported as -6.28%.
For `O=C(O)CCNC(=O)c1ccc(N=Nc2ccc(O)c(C(=O)O)c2)cc1`, the “activation” value was -2.89% [at 30.3 µM].
In the case of `CC(CN1CC(=O)NC(=O)C1)N1CC(=O)NC(=O)C1` (stereo not given), the “activation” value is reported as 0.777%.
In the case of `CC(=O)OC(C)c1ccccc1` (stereo not given), the “activation” value is reported as 0.289%.
For `CC(=O)O[C@@H]1CC2CCC1(C)C2(C)C` (stereo not given in full), the “activation” value was 4.75%.
With `CC[C@H](NC(=O)c1cc(F)ccc1NS(=O)(=O)c1cccc2cccnc12)c1ccccc1` the “activation” value was -14.3%.
With `CCCCN(C)C` the “activation” value was 1.25%.
For `C[n+]1cc2c3c(ccc2c2ccc4cc5c(cc4c21)OCO5)OCO3`, the activation was -8.2% [at 13.5 µM].
In the case of `CCCCCCCCCCCC(=O)Cl`, the “activation” value is reported as -0.426%.
In the case of `CC(=O)CCc1ccc(O)cc1`, the “activation” value is reported as 0.404%.
With `CCCCOCCOC(=O)c1cccnc1` the “activation” value was 1.37% [at 30.3 µM].
